Assay [1] in a line: NCI Yeast Anticancer Drug Screen. Data for the rad50 strain (AID 155).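 Note: 0% = growth of vehicle-only cultures of the same strain.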 The following applies: S. cerevisiae rad50 strain growth inhibition; at 50.0 µM; active compounds read high. In a few lines:
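Relative growth inhibition (compound vs vehicle) was measured in yeast with a defined repair-gene alteration.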

Assay [2] can be described thus: NCI Yeast Anticancer Drug Screen. Data for the mec2-1 strain (AID 157). The following applies: S. cerevisiae mec2-1 strain, at 50.0 µM, active compounds read high. In a few lines:
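mec2-1 yeast strain, carrying an alteration in DNA damage repair or cell cycle control, was exposed to compounds; growth inhibition was measured relative to vehicle-treated controls.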

Assay [3] is described as follows: NCI Yeast Anticancer Drug Screen. Data for the sgs1 mgt1 strain (AID 161).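 Note: 0% = growth of cultures given vehicle only.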 The settings on record: S. cerevisiae sgs1 mgt1 strain, at 50.0 µM, active compounds read high. In a few lines: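 Percent growth inhibition was derived by comparing compound-exposed mutant yeast with vehicle-exposed cultures. The strain carries alterations in DNA damage repair.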
A short description of assay [4]: NCI Yeast Anticancer Drug Screen. Data for the cln2 rad14 strain (AID 165).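 Note: 0% = growth equal to vehicle treated cultures.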 The settings on record: S. cerevisiae cln2 rad14 strain, at 50.0 µM, active compounds read high. In a few lines:
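Yeast carrying cln2 and rad14 alterations (cell cycle control and DNA damage repair) were exposed to compounds. Growth inhibition was measured against vehicle-treated controls.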

A short description of assay [5]: NCI Yeast Anticancer Drug Screen. Data for the bub3 strain (AID 167). The following applies: S. cerevisiae bub3 mutant strain, at 50.0 µM, active compounds read high. In a few lines: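 Screening used yeast with an engineered genetic alteration affecting cell cycle control. Compound-exposed cultures were compared with vehicle cultures, and reduced growth was taken as inhibition.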

Assay [6] in a line: NCI Yeast Anticancer Drug Screen. Data for the mlh1 rad18 strain (AID 175). The following applies: S. cerevisiae mlh1 rad18 strain growth inhibition; at 50.0 µM; active compounds read high. In a few lines: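 Growth inhibition of the yeast strain was measured after compound exposure and expressed relative to vehicle-treated controls. The strain carries defined defects in DNA damage repair.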

Molecules are shown by their SMILES. This is part of a sample that, as a whole, favours compounds with a hit. Of some 79,000 tested, about 15% had one in any assay. Unmarked numbers belong to inactive results. The source made the active and inactive calls. Cut-off read from the data, not from the text of the source: active = growth inhibition above about 70%; inactive = the rest.

In the case of `c1scc2c1COCCOCCOCCOCCOCCOCCOC2`, the growth inhibition is -21.7% in assay [1]; -14.8% in assay [2]; 10.4% in assay [3]; 5.05% in assay [4]; 6.3% in assay [5]; -6.9% in assay [6].
For the compound `O=C1c2ccccc2C(=O)N1CCSCCSCCN1C(=O)c2ccccc2C1=O`, the growth inhibition was -3.1% in assay [1]; -13.7% in assay [2]; 12.6% in assay [3]; 14.6% in assay [4]; -7.15% in assay [5]; 10.2% in assay [6].
On to `O=C(N/N=C/C=C/c1ccccc1)NNC(=O)c1cc([N+](=O)[O-])cc([N+](=O)[O-])c1`, for which the growth inhibition in assay [1] was 31%; in assay [2], 10.8%; in assay [3] it was 38.3%; in assay [4], 13.8%; in assay [5], 2.65%; in assay [6], 24.2%.
For the compound `Cc1ccc(C)c(NC(=O)Oc2ccc(Br)cc2Br)c1`, the growth inhibition in assay [1] is 11.4%; in assay [2] it was 5.9%; in assay [3], 3.4%; in assay [4], -28.1%; in assay [5] it was -1%; in assay [6], 18.1%.
For `CC(=O)NC(C)CC1=CC(=O)C(C)=CC1=O` (stereo unspecified), the growth inhibition in assay [1] is 1.45%; in assay [2], -13.4%; in assay [3], -16.1%; in assay [4] it was -33.7%; in assay [5] it was -18.9%; in assay [6] it was -11.6%.
Consider `CC1(C)C2CCC(C2)C1/C=C1/SC(=S)NC1=O` (stereo unspecified), for which the growth inhibition in assay [1] was -6.2%; in assay [2], -1.55%; in assay [3], 1.55%; in assay [4] it was 49%; in assay [5], 17.8%; in assay [6] it was 2.85%.
Regarding `OCC1OC(n2cc[nH]c2=S)C(O)C1O` (stereo unspecified), the growth inhibition in assay [1] was 8.5%; in assay [2] it was 7.6%; in assay [3], -2.6%; in assay [4], 4.45%; in assay [5], 10.2%; in assay [6], -12.7%.
With `COc1ccc2c(c1)C(=O)N1CCOC1C2C(=O)O` (stereo unspecified), the growth inhibition in assay [1] was 0.1%; in assay [2], -31.8%; in assay [3], -9.5%; in assay [4], 11.3%; in assay [5], -0.8%; in assay [6], -30.3%.
With `Cn1c(=O)c2nsnc2n(C)c1=O`, the growth inhibition in assay [1] is -21.1%; in assay [2], -11%; in assay [3], -14.2%; in assay [4], -25.3%; in assay [5] it was -3.7%; in assay [6] it was 14.1%.
Regarding `Nc1ccc(OCCCc2c(N)nc(N)nc2N)c(Cl)c1`, the growth inhibition is 98% (active) in assay [1]; 99.1% (active) in assay [2]; 99.3% (active) in assay [3]; 98.2% (active) in assay [4]; 98.3% (active) in assay [5]; 98.5% (active) in assay [6].
`N#Cc1ccc(OCCCCCOc2ccc([N+](=O)[O-])cc2)cc1`: the growth inhibition in assay [1] is 19.4%; in assay [2], 11.6%; in assay [3], 8.65%; in assay [4], 12.8%; in assay [5], 13.9%; in assay [6], 4.4%.
Turning to `O=C(Nc1ccc(Nc2ccc(NC(=O)c3ccccc3)c3c2C(=O)c2ccccc2C3=O)c2c1C(=O)c1ccccc1C2=O)c1ccccc1`, the growth inhibition in assay [1] is 6.8%; in assay [2] it was -15.6%; in assay [3] it was 6.05%; in assay [4] it was 6.1%; in assay [5], -1.95%; in assay [6] it was -9.1%.
As for `Cc1nnc(Nc2ccc(Cl)c(Cl)c2)s1`, the growth inhibition in assay [1] was -6.95%; in assay [2], -20%; in assay [3], 26.8%; in assay [4] it was 12.3%; in assay [5], 11.3%; in assay [6] it was 4.75%.
Regarding `CCCCCCC1NC(CCCCCC)N2C(CCCCCC)N12` (stereo unspecified), the growth inhibition in assay [1] was 28.9%; in assay [2] it was 16.8%; in assay [3] it was -2.15%; in assay [4], 0%; in assay [5], 21.6%; in assay [6] it was -2.7%.
Regarding `CCCCCCCCCCCCCCCC/C=C\CCCCCCCCCCCCCCCCC`, the growth inhibition in assay [1] was -7.8%; in assay [2], -18.1%; in assay [3] it was -0.85%; in assay [4], 17.3%; in assay [5], 2.25%; in assay [6], -13.1%.
As to `O=S1(=O)C=Cc2ccccc2CC1`, the growth inhibition in assay [1] is -4.15%; in assay [2], -12.2%; in assay [3] it was -22.4%; in assay [4], -10.8%; in assay [5], 0.9%; in assay [6], -27.8%.
Turning to `C/C(=C1/N=C(c2ccccc2)OC1=O)c1ccccc1`, the growth inhibition is 39.5% in assay [1]; 70% (active) in assay [2]; 65.4% in assay [3]; 75.7% (active) in assay [4]; 94.6% (active) in assay [5]; 80.5% (active) in assay [6].
As for `O=C(NCCNCCO)N/N=C/c1ccc([N+](=O)[O-])cc1`, the growth inhibition was -8.75% in assay [1]; -7.35% in assay [2]; -1.4% in assay [3]; 36.6% in assay [4]; 0.3% in assay [5]; -3.65% in assay [6].
With `CC(C)CCOC(=O)C(O)C(O)C(=O)OCCC(C)C` (stereo unspecified), the growth inhibition in assay [1] is 14.2%; in assay [2], 12.5%; in assay [3], -3.05%; in assay [4] it was -39%; in assay [5], -0.85%; in assay [6], 13.2%.
`O=C(Nc1ccccc1)C(=O)Nc1ccccc1`: the growth inhibition was 5.4% in assay [1]; -18.1% in assay [2]; -8.05% in assay [3]; -12.7% in assay [4]; -10.9% in assay [5]; -4.25% in assay [6].
As to `NS(=O)(=O)c1ccc(NC(=O)CCl)cc1`, the growth inhibition is 6.5% in assay [1]; -6.8% in assay [2]; -1.9% in assay [3]; 11.7% in assay [4]; 3.3% in assay [5]; -15.9% in assay [6].

The record behind these values is PubChem BioAssay (NCI).
